# From PubChem BioAssay (EPA / NIEHS)
# Calls of active or inactive are those of the source. The calls were made as follows: active = hit-call score of the fitted dose curve at least 0.9, where 1 is the maximum; inactive = score below 0.9.
# Experiment: CEETOX_H295R_11DCORT: CeeTox H295R High-throughput Steroidogenesis Assay for 11-Deoxycortisol (11DCORT) (AID 2283432);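 as to AC50: 11-deoxycortisol secreted into the medium measured by LC-MS/MS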
# Details: actives raise or lower the signal
# Method in brief: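 H295R cells prestimulated 48 h with 10 uM forskolin, then exposed 48 h to chemical in 0.1% DMSO. 11-Deoxycortisol in medium quantified by HPLC-MS/MS after MTBE extraction; bidirectional fit versus DMSO. MTT viability read in same wells.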
Compound,outcome,AC50
Nc1ccc(-c2ccc(N)c(Cl)c2)cc1Cl,inactive,
CN(CCCC(=O)c1cccnc1)N=O,inactive,
CCOP(=S)(OCC)SCCS(=O)(=O)CC,inactive,
C1CCC(NC2CCCCC2)CC1,inactive,
C=CC(=O)N(C)C,inactive,
O=C(Nc1ccc2[nH]ccc2c1)c1cc2cc(F)ccc2n1Cc1cccc(F)c1,,3.48 µM (active)
CCCCCCCCC(=O)NCc1ccc(O)c(OC)c1,inactive,
CCOP(=S)(OCC)SCSP(=S)(OCC)OCC,,18.6 µM (active)

# Experiment: CEETOX_H295R_OHPREG: CeeTox H295R High-throughput Steroidogenesis Assay for OH-Pregnenolone (OHPREG) (AID 2283434)
# Details: actives raise or lower the signal
# Method in brief: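 Human adrenal H295R cells were prestimulated 48 h with 10 uM forskolin, then exposed 48 h to chemical in 0.1% DMSO. Medium 17alpha-hydroxypregnenolone was quantified by HPLC-MS/MS after MTBE extraction; bidirectional fitting versus DMSO baseline.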
Compound,outcome,AC50
Nc1ccc(-c2ccc(N)c(Cl)c2)cc1Cl,inactive,
C[C@@H]1C[C@@H]([C@H](O)CC2CC(=O)NC(=O)C2)C(=O)[C@@H](C)C1,inactive,
C(=NC1CCCCC1)=NC1CCCCC1,inactive,
CN(CCCC(=O)c1cccnc1)N=O,inactive,
CCOP(=S)(OCC)SCCS(=O)(=O)CC,inactive,
C1CCC(NC2CCCCC2)CC1,inactive,
CC(C)OC(=O)Nc1ccccc1,inactive,
C=CC(=O)N(C)C,inactive,
O=C(Nc1ccc2[nH]ccc2c1)c1cc2cc(F)ccc2n1Cc1cccc(F)c1,,1.11 µM (active)
CCCCCCCCC(=O)NCc1ccc(O)c(OC)c1,inactive,
NNC(=S)NN,,50 µM (active)
CCOP(=S)(OCC)SCSP(=S)(OCC)OCC,,14.9 µM (active)
